Results taken from PubChem BioAssay AID1053122 (Broad Institute, 2014).
Results with a measured potency or affinity are listed apart.

Assay: YAP1 pathway inhibition via CTGF transcript levels, dose response, cell-based, DLD1 colon cancer, RT-qPCR, cherry-pick (AID 1053122)
Conditions: DLD1 CTGF mRNA (YAP1 pathway), 24 h; series mostly up to 26 µM; CTGF expression fold change (lower = inhibition): at the top concentration;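 active means CTGF level falls with dose and the fitted half-maximal dose is at most twice the top valid dose; inconclusive means flat fit with 30 to 70% drop, or a poor fit; inactive means the rest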

CTGF expression fold change (lower = inhibition), inactive:
COc1ccc2c3c([nH]c2c1)[C@H](CO)NCC31CCN(C(=O)Cc2cccnc2)CC1 1.08 unspecified, COc1ccc2c3c(n(C)c2c1)[C@H](CO)N(S(C)(=O)=O)CC31CCN(C(=O)Nc2cccc(F)c2)CC1 0.819 unspecified, C[C@H]1CN([C@@H](C)CO)S(=O)(=O)c2ccc(-c3cncnc3)cc2O[C@@H]1CN(C)C(=O)NC1CCCC1 0.874 unspecified, COCC(=O)N1CC[C@@H]2[C@H](CO)Nc3ccc(C#Cc4ccc(F)cc4)cc3[C@@H]21 0.472 unspecified, C[C@@H]1CN([C@@H](C)CO)C(=O)c2ccccc2-c2ccccc2CO[C@H]1CN(C)C(=O)Nc1cccc(C(F)(F)F)c1 0.611 unspecified, O=C(Nc1ccc(C(F)(F)F)cc1)Nc1ccc2c(c1)[C@H]1C[C@H](CC(=O)N3CCc4ccccc4C3)O[C@@H](CO)[C@H]1O2 0.502 unspecified, N#Cc1cccc(-c2ccc3c(c2)[C@@H]2[C@@H](CCN2S(=O)(=O)c2ccc(F)cc2)[C@H](CO)N3)c1 0.556 unspecified, COCC(=O)N1CC(=O)N2[C@H](CO)[C@@H](c3ccc(C#CC4CC4)cc3)[C@H]2C1 0.97 unspecified, Cc1ccc(S(=O)(=O)N[C@H]2C=C[C@H](CC(=O)NCc3ccc(Cl)c(Cl)c3)O[C@H]2CO)cc1 1.01 unspecified
